# A selection: hits, their analogues and other compounds. The true share with any hit is near 1.3%.
# IL-2 act: activates IL-2 in a cell-based reporter assay; IL-2 activation reporter assay, cell-based qHTS; stimulated with anti-CD3/CD4/CD28 beads; in transgenic mouse T cells; activation, % (series mostly up to about 46 µM); 0.065% of 360,000 active; in the data active = activation above about 50%; inconclusive = mostly about 30% to 49%; note: 0% is about no effect
#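 Readout: EGFP and DsRed signals by fluorescent plate cytometry. Unstimulated transgenic mouse T cells received compound 60 min before antibody-bead stimulation, then incubated 18 h at 37 degrees C.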
# TCR activator: activators of T cell receptors; primary human leukocytes, anti-CD3, IL-2 HTRF, 48 h; Potency, µM (top dose mostly 9.22 µM), for the others: at the top dose activation of IL-2 secretion, usual class: activators; 330,000 tested, under 10 active; note: % of control where 0% means no effect
#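 Compounds are tested in HTS on primary human leukocytes co-incubated with a-CD3 beads for 48 hr. IL-2 output is measured by time-resolved FRET.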
# Chronic BCR inh: chronic active BCR signaling inhibition; ABC-DLBCL IkBa-CBG/CBR reporter, luminescence ratio, 4 h; Potency, µM (highest dose often 46.1 µM), without a hit: at the highest dose activity change, negative = inhibition, usual class: inhibitors; 0.05% of 340,000 active; AID 493014; active = well fitted inhibition curve with a large enough effect in the signal ratio, with a control signal flat, not every such curve was filed as active; inconclusive = small, poorly fitted or top-dose-only effect, or effect the other way, or a change in a side signal; the % refers to the signal ratio;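 note: potency is the fitted concentration of half-maximal effect; plate controls were basal doxycycline-induced cells for no effect and cells given 10 µM MG132 for full effect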
#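 Concentration-response series (up to 46 uM) were applied to TMD8 dual-reporter cells for 4 h at 37C with doxycycline. Green/red ratio, after filter-overlap correction, defined %Activity; red signal alone was normalised to basal cells and zero luminescence.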
# PTHR1 agonist: activates the human parathyroid hormone receptor PTHR1 | Potency, µM (highest dose often 115 µM), inactives show top-dose activation, most hits filed as activators | 0.075% of 410,000 active | AID 743266 | HEK293 GP2 PTHR1 cells, GloSensor cAMP luminescence, 1 h; note: potency is the fitted concentration of half-maximal effect; nearly all actives have a fitted effect of over 55% in size
# Target sequence (Q03431 whole entry, looked up): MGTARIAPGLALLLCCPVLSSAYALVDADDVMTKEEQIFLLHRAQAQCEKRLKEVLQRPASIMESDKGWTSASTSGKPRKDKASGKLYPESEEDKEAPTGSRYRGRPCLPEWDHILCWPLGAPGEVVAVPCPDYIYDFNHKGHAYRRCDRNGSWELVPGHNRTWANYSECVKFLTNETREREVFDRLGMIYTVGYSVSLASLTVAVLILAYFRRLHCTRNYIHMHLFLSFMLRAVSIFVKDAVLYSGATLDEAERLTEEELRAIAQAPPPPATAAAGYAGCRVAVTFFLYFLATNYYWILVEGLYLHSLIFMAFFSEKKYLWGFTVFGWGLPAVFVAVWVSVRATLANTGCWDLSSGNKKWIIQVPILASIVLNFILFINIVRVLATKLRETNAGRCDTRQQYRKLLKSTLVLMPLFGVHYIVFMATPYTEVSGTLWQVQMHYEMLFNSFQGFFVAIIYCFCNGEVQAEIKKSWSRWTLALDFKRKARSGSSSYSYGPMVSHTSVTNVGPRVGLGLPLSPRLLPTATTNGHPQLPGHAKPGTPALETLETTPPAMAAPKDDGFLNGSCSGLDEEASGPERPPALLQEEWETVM
#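 HEK-293-derived GP2 cells expressing PTHR1 and a GloSensor cAMP reporter, 3,000/well, plated overnight, given luciferin plus IBMX (each 0.5 mM as added) for 1 h at 37 °C, then compound for 1 h at 37 °C. Luminescence was read after 15 min at room temperature.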
# BRCA1 expr act: activators of BRCA1 expression | 1.1% of 380,000 active | Potency, µM (highest dose often 46.1 µM), without a hit: at the top dose activation, most hits filed as activators | AID 624202 | MCF7-BRCA1-FFLuc reporter, luminescence, 48 h; response scale: scaled: vehicle 0%, 10 µM genistein 100%; note: potency is the fitted concentration of half-maximal effect; nearly all actives have a fitted effect of over 80% in size
#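 First, MCF7-BRCA1-FFLuc cells (2000/well) attach for 2 h; next, compounds are pin-added and incubated 48 h at 37 °C; finally, luciferase reagent is added and luminescence read after 15 min.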
# Mito fusion act: inhibitors of mitochondrial division or activators of mitochondrial fusion. S. cerevisiae fusion-defective mutant growth rescue, CellTiterGlo 48 h. Potency, µM (titrated, usually from 46.1 µM), for the others: top-dose growth rescue (activation), usual class: activators. 0.23% of 320,000 active. AID 485298; note: potency is the fitted concentration of half-maximal effect; % of control where 0% means no effect; nearly all actives have a fitted effect of over 45% in size
#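 Read-out: ATP-based luminescence (CellTiterGlo, 10 min ambient) reporting growth of fusion-defective ts yeast after 48 hours at 37C on glycerol/ethanol YPEG medium in the presence of compound.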
# The depositor's hits bear a star; i = inactive; u = inconclusive; x = not tested or not shown; ! = not confirmed by another sample; [ ] = remark or other dose. Unless noted, calls come from the whole dose curve; as a rule, active = well fitted curve in the direction sought with a large enough effect; inconclusive = small, poorly fitted or top-dose-only effect, or another doubt; inactive = no such curve, though single readings can be large; an effect the other way counts as inactive or inconclusive.
SMILES,IL-2 act,TCR activator,Chronic BCR inh,PTHR1 agonist,BRCA1 expr act,Mito fusion act
O=Nc1c(-c2c(O)[nH]c3cc(Br)ccc23)[nH]c2ccccc12,0,13%,u,-42%,-61%,1.8µM*!
COc1ccc(C(=O)Nc2nc(-c3cccs3)cs2)cc1,-4,0%,x,-28%,-7%,u
Nc1[nH]c(=S)[nH]c(=O)c1N=O,x,x,x,x,4%,x
Cc1ccc(C(=O)N(C)Cc2ccc(N3CCOCC3)cc2)cc1S(=O)(=O)NCc1ccccc1,0,-7%,-14%,-40%,-31%,0%
COc1ccc(C(=O)Nc2ncnc3nc[nH]c23)cc1,x,x,x,x,5%,x
C=CCc1cccc(C=Nc2cccn3cc(-c4ccccc4)nc23)c1O,0,-1%,u,-11%,11µM*,3%
O=C1COc2ccc(OCc3ccc(F)cc3)cc21,-3,x,u,-19%,2.8µM*,-6%
CCOC(=O)c1nn(-c2ccc(C)cc2)cc1O,1,-2%,u,-33%[57.5 µM],u,-3%
O=S(=O)(c1cccnc1)N1CCN(c2nc(-c3cccs3)nc3ccccc23)CC1,x,x,x,x,21%,x
Cc1ccc(S(=O)(=O)N2CCCCC2)cc1C(=O)N1CCCCCC1,0,2%,0%,i,-4%,4%
O=C(Cc1ccc(-c2ccccc2)cc1)NO,x,x,x,x,0%,x
O=C(Nc1nc(-c2ccc(Cl)cc2)cs1)C1=COCCO1,0,-15%,14%,-30%,94%,14%
COc1ccc(C(C#N)c2ccc(=O)[nH]n2)cc1 (stereo not drawn),-3,1%,-3%,i,-9%,-1%
O=C(Nc1nnc(-c2ccco2)o1)c1ccc(Cl)s1,-1,-1%,u,-10%,11%,8%
CN(C)S(=O)(=O)N1CCc2ccc(NC(=O)c3ccccc3Cl)cc2C1,-3,1%,0%,-15%,77%,2%
CC1CCC/C(=C(\C#N)c2nc(-c3cc4ccccc4oc3=O)cs2)C1 (stereo not drawn),2,-8%[46.1 µM],-1%,-12%,3.2µM*,7%
COc1ccc(OC)c(CCNC(=O)C(C)n2c(C)c3cnn(-c4ccccc4)c(=O)c3c2C)c1 (stereo not drawn),x,x,x,i,0%,x
CCOC(=O)c1c(NC(=O)Cc2coc3cc(C)ccc23)sc2c1CCCC2,x,x,x,25%,x,x
CCOC(=O)c1nn(-c2ccc3ccccc3c2)cc1O,-4,3%,u,-73%,2.8µM*,4%
CCN(CC)CCCn1c(C)cc2c(c1=O)C(c1ccccc1)C(C#N)=C(N)O2 (stereo not drawn),0,-2%,-2%,-11%[57.5 µM],15%,11µM*
Cc1noc(C)c1C(=O)OCC(=O)Nc1ccc(N2CCOCC2)cc1,0,1%,3%,18µM*,6%,x
CN(C)CCCN(C(=O)c1cc2cc([N+](=O)[O-])ccc2s1)c1nc2cc3c(cc2s1)OCCO3,-1,2%,-6%,-49%,-87%,-9%
COc1ccccc1-c1nn2c(=O)cc(C)nc2s1,2,-7%,u,i,10µM*,5%
